This is a sample that favours compounds with a hit; in the whole collection about 3.4% have one here.
FBW7 activator: human FBW7 E3 ligase activation, primary screen. 650,000 tested, 0.13% active. AID 1259310. AlphaScreen FBW7–phospho-cyclin E peptide binding, activator screen. normalized activity (activation), % at 26.1 µM. Q969H0; in the data active = normalized activity above about 1.9%;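 also: purified mutant Fbw7 with reduced substrate affinity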
TEAD-YAP block: TEAD-YAP interaction inhibition; HEK-TIYL cells, TEAD-Gal4/YAP UAS-luciferase luminescence; inhibition, % at 9.12 µM; 640,000 tested, 1.4% active; AID 1259422; in the data active = inhibition above about 32%;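 also: 0% = median of test compound wells and 100% = reference inhibitor wells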
MITF inh: blocks human microphthalmia-associated transcription factor | 650,000 tested, 0.91% active | inhibition, % at 2.6 µM | O75030 | AlphaScreen MITF homodimerization, bead proximity signal; in the data active = inhibition above about 50%;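 also: 0% = vehicle wells with protein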
GPR151 ag: activates the human receptor GPR151; PathHunter beta-arrestin GPR151 cells, luminescence; activation, % at 11.2 µM; Q8TDV0; 650,000 tested, 1% active; in the data active = activation above about 4.9%;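 also: 0% = median of compound wells and 100% = cells with positive control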
Target sequence (Q8TDV0 whole entry, looked up): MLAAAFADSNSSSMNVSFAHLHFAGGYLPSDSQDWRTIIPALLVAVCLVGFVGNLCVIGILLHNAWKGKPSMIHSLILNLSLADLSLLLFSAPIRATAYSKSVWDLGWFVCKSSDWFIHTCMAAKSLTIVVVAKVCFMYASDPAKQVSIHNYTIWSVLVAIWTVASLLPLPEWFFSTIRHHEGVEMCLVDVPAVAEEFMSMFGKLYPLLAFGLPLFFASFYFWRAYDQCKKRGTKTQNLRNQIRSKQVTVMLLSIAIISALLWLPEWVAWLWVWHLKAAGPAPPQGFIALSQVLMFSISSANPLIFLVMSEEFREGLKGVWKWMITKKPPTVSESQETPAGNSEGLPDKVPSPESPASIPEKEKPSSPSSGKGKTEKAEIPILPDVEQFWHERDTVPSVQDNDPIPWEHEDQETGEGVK
GPR151 conf act: human GPR151 activation, confirmation screen; shares compounds with GPR151 ag; GPR151 PathHunter beta-arrestin cells, luminescence, 90 min; % of EA-reagent control over plate median; activation, % at 11.2 µM; 6,700 tested, under 10 active; AID 1508609;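 active = mean percent activation across replicates above the confirmation screen cutoff of 4.91%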
GPR119 ag: activates human GPR119 in a GPR151 counter-screen; shares compounds with GPR151 ag; GPR119 PathHunter beta-arrestin cells, luminescence, 90 min; 0 = compound-well median, 100 = enzyme-acceptor control; activation, % at 11.2 µM; 6,700 tested, 0.3% active;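 active = mean percent activation in the counterscreen above 29.09%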;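 also: counterscreen on off-target GPR119 to flag nonselective hits from the GPR151 activator screen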
* = called active by the depositor; . = no result given.

SMILES	FBW7 activator	TEAD-YAP block	MITF inh	GPR151 ag	GPR151 conf act	GPR119 ag
FC(F)(F)c1ccc(Cn2cnc3c(NCCN4CCOCC4)nc(Cl)nc32)cc1	0.4	7.6	16.1	-1.0	.	.
COc1cc(NC(=O)c2cc(Br)ccc2Cl)ccc1N1CCCC1=O	0.1	9.1	10.4	5.0*	1.2	7.8
CC1CCN(Cc2nnnn2CC(=O)NC(C)c2cnn(-c3ccccc3)c2)CC1 (stereo not given)	-0.2	6.4	-4.0	-0.4	.	.
Nc1nnc(/C=C/c2ccc3c(c2)OCO3)s1	0.6	-20.5	19.7	-1.9	.	.
Cc1cccc(NC(=O)Nc2cnn(-c3cccc(C(=O)Nc4ccnc(C)c4)c3)c2)c1	0.0	24.8	-5.5	6.6*	-0.9	-6.1
CN(C)CC(C)(C)CN(CCC#N)S(=O)(=O)c1cccc2nsnc12	0.0	-1.4	13.6	5.0*	0.4	0.3
CNc1ccc(/C=C/C(=O)c2ccc(S(=O)(=O)NCc3ccco3)cc2)cc1[N+](=O)[O-]	-0.3	-4.9	-5.8	5.6*	-0.6	-2.5
O=C(Nc1c(F)cccc1F)N1CCn2cccc2C1c1ccccc1 (stereo not given)	-0.2	2.4	1.9	10.9*	-0.6	-9.0
COc1cc(CN2CCN(c3ccc([N+](=O)[O-])cc3)CC2)ccc1O	-0.1	-5.7	14.8	0.2	.	.
CC(=O)c1[nH]c(C)c(C(=O)Nc2cc(Cl)ccc2C)c1C	0.0	-1.1	16.6	0.1	.	.
COCCNC(=O)c1c(N)n(CCc2ccc(OC)c(OC)c2)c2nc3ccccc3nc12	0.6	9.5	7.7	10.2*	0.6	-1.4
COc1ccc(/C=c2/sc3n(c2=O)C(c2ccc(N(C)C)cc2)C(C(C)=O)=C(C)N=3)cc1 (stereo not given)	-0.1	5.1	6.2	1.0	.	.
O=C(Cn1cc2c(n1)CCCC2)NCCCN1CCCCC1	0.8	2.2	0.2	0.7	.	.
CCCCOc1ccc(NC(=O)CC)cc1	0.1	-16.2	7.3	1.1	.	.
COc1ccc(CCNC(=O)c2cccc(-n3c(=S)[nH]c4cc(Cl)ccc4c3=O)c2)cc1OC	-0.2	5.1	12.8	5.8*	-0.1	4.3
CN(C)C(=O)CCc1nc(-c2ccc(Cl)cc2)no1	0.1	-47.0	-6.1	7.2*	-0.6	-18.4
COc1ccc(OCC2c3cc(OC)c(OC)cc3CCN2C(=O)c2ccc([N+](=O)[O-])cc2)cc1 (stereo not given)	-0.2	-11.3	-16.7	-0.5	.	.
NC(=O)COC(=O)C1(c2ccc(Cl)cc2)CCCC1	-0.1	2.7	-3.3	-1.5	.	.
CCCN1CCN(CCCNC(=O)Cn2ncc3c2-c2cc(C)ccc2OC3)CC1	0.2	-1.6	10.2	0.8	.	.
Cn1c(C(=O)Nc2ccc(Oc3ccccc3)cc2)cc2c(=O)n3ccccc3nc21	0.2	-3.5	4.4	5.9*	-0.2	4.8
COc1ccc(CCn2c(=S)[nH]c3cc(C(=O)N4CCC(C(N)=O)CC4)ccc3c2=O)cc1OC	0.1	-3.3	14.2	6.1*	-1.7	-3.6
c1ccc(CNc2nc(-c3ccc(N4CCOCC4)nc3)nc3c2ncn3-c2ccccc2)cc1	0.1	-0.8	-6.4	5.5*	0.7	-0.7
COc1ccc(C(NC(=O)C2CCN(C(=O)OCC(C)C)CC2)c2ccccn2)cc1 (stereo not given)	0.1	3.3	2.9	-1.0	.	.
CC1CCCN(c2c(-c3ccc(Cl)cc3)c(=O)c2=O)C1 (stereo not given)	-0.1	9.6	-3.0	5.9*	0.6	-4.9
CN(Cc1ccccc1)C(=O)C1CCN(S(=O)(=O)c2ccc3c(c2)OCC(=O)N3)CC1	0.0	-6.1	-7.7	6.7*	-1.3	-6.7
SMILES	FBW7 activator	TEAD-YAP block	MITF inh	GPR151 ag	GPR151 conf act	GPR119 ag
CCCNc1nc(Nc2ccc(C(F)(F)F)cc2)nc2c1ncn2-c1ccccc1	0.1	-5.9	2.3	0.6	.	.
COCCNC(=O)CN(C(=O)CCC(=O)Nc1nccs1)c1ccc2c(c1)OCO2	0.1	0.9	-4.1	7.3*	0.6	11.4
Cc1nc(C(C)NC2CCN(c3cccc(NC(=O)c4ccncc4)c3)CC2)cs1 (stereo not given)	-0.1	-22.8	-3.3	-0.7	.	.
COC(=O)c1cn(NC(=O)/C=C/c2ccc(Br)cc2)c(=O)c2ccccc12	-0.1	-5.2	1.7	7.8*	0.3	-4.7
COc1cc(-c2[nH]nc3c2C2(C(=O)N(CC(=O)O)c4ccccc42)C(C#N)=C(N)O3)cc(OC)c1OC (stereo not given)	-0.1	10.8	-7.3	3.5	.	.
CCc1ccccc1NC(=O)CCCN1C(=S)NC(C)(C)CC1C (stereo not given)	-0.2	5.5	-2.7	-0.3	.	.
NCc1cccc(CNC(=O)c2c[nH]c3cc(-c4cn[nH]c4)ccc23)c1	-0.3	-11.5	-10.6	5.1*	-1.6	-7.4
O=C1CN(c2ccc(Cl)cc2)S(=O)(=O)c2ccccc2N1	0.0	-6.0	1.9	5.6*	0.6	-2.9
CC(C)(C)NS(=O)(=O)c1ccc(F)cc1	0.0	-2.5	-4.8	0.6	.	.
COc1ccc(C(=O)COC(=O)C(NC(=O)c2ccc(Cl)cc2)C(C)C)cc1 (stereo not given)	0.2	9.2	0.1	1.2	.	.
O=C(Nc1cccc(C(F)(F)F)c1)Nc1nnc(N2CCCCCC2)s1	0.0	-2.5	6.0	5.2*	-0.7	-3.9
CCc1sc(C(=O)NCc2ccccc2OC)cc1C	0.2	1.2	-3.7	5.5*	-0.4	13.5
CC1=C(C)/C(=N/OC(=O)c2ccc(C)cc2)C=CC1=O	0.0	-1.9	2.0	7.0*	-0.1	11.6
Cc1ccc(C2=C/C(=C/c3ccccn3)C(=O)O2)c(C)c1	0.0	-44.4	1.2	5.3*	1.6	-8.7
COc1ccccc1CNc1ccc(C(=O)Nc2ccc(C(C)C)cc2)cc1[N+](=O)[O-]	-0.1	-8.2	-1.5	-0.1	.	.
CC(C)N(C(=O)Cn1c(SCC(=O)N2CCCCCC2)nc2ccccc21)C(C)C	-0.1	11.6	-5.4	1.2	.	.
CCn1nc(C(=O)N(CC2CCCO2)c2nc3ccc(C)cc3s2)cc1C (stereo not given)	0.0	-19.1	9.6	2.2	.	.
O=C1CCCN1CCCNc1nc(NCc2cccnc2)nc2c1ncn2CCN1CCCC1=O	0.2	-7.2	15.5	6.7*	-0.9	-15.3
CC1(C)CC(=O)C(C=NC(C)(C)CO)=C(O)C1	-0.1	8.0	-14.2	0.4	.	.
COc1cc(CCC(=O)OCc2cc([N+](=O)[O-])cc3c2OCOC3)cc(OC)c1OC	0.2	12.2	7.6	-0.2	.	.
O=S(=O)(c1ccc(Cl)cc1)N1CCC(c2nnc(-c3ccccc3)o2)CC1	0.0	8.6	13.0	-0.9	.	.
NC(=O)CC(c1ccccc1)c1ccc2c(c1)OCO2 (stereo not given)	-0.1	12.2	-0.3	6.4*	-0.1	6.2
COC(=O)c1c(C)[nH]c(C(=O)C(C)Nc2cc(Cl)ccc2OC)c1C (stereo not given)	0.0	0.2	-2.4	1.3	.	.
Cc1sc(NC(=O)CCS(=O)(=O)c2ccc(Cl)cc2)c(C#N)c1C	-0.1	2.2	11.3	5.2*	0.1	1.0
